These results are taken from ChEMBL document CHEMBL3988442, “University of Dundee, Small-Polar-MMV Screening Library” (2021).

Holding throughout (parameters): scale not given: direction of the effect not stated beside the values
For test [1], the target named is Protein translocase subunit SecA (Escherichia coli (strain K12)) (UniProt P10408). The test is described as follows: Assay to Identify E. coli SecA ATPase Inhibitors. As to conditions: 30 µM. It counts as functional.
The target of test [2] is T1, Ubiquitin-activating enzyme e1, putative (Leishmania donovani (strain BPK282A1)) (UniProt E9BSI1).
T1 sequence (whole entry): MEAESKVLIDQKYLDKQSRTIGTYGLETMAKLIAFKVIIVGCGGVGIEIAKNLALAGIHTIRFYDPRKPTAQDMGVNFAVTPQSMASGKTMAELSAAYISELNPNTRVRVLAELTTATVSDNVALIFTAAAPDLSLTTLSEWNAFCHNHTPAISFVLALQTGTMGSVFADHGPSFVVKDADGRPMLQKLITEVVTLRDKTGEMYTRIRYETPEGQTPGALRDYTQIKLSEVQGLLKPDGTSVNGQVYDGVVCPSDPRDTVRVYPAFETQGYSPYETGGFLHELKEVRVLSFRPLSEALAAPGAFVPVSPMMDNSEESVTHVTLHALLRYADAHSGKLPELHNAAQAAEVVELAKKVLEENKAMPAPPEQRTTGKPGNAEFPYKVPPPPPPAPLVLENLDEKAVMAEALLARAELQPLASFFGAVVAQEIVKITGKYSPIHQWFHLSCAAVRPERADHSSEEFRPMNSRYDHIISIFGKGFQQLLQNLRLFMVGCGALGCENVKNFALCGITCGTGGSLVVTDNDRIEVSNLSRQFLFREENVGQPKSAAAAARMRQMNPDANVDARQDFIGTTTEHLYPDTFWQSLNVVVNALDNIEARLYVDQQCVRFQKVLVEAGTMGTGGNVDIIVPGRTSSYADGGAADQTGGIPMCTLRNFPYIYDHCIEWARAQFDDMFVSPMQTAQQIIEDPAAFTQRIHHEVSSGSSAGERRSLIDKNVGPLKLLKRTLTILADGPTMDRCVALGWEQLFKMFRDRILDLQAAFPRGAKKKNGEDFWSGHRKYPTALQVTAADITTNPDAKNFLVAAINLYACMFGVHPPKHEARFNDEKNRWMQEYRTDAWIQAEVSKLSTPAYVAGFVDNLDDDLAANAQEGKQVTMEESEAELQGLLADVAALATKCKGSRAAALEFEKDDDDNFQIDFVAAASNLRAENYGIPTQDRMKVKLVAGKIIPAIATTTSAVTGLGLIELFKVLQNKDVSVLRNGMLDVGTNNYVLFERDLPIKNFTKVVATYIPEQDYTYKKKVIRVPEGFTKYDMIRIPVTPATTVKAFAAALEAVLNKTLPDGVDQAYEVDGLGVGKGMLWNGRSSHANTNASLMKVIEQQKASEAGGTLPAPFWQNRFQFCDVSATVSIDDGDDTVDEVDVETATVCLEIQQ
The experiment in a line: Leishmania donovani Ubiquitin Activating Enzyme (LdE1). The format is functional. The settings on record: 30 µM.

For test [3], the target named is AMP-activated protein kinase, AMPK (Homo sapiens) (UniProt P54646+O43741+P54619+Q9UGJ0+Q9Y478+Q13131+Q9UGI9). The experiment in a line: AMP-dependent Kinase enzyme assay. An in vitro enzyme assay that detects ADP turnover that is directly proportional to AMPK activity. This uses naive AMPK that is activated during the assay with MK-8722. The format is functional. As to conditions: 30 µM.

For test [4], the target named is Sialic acid-binding Ig-like lectin 9 (Homo sapiens) (UniProt Q9Y336). The experiment in a line: Hs-Siglec9 ALPHAscreen SOP 20170721. The settings on record: 10 µM. A general note: Alpha assays give light when donor and acceptor beads are brought close together.
Sialic acid-binding Ig-like lectin 9 (Homo sapiens), sequence (Q9Y336 whole entry): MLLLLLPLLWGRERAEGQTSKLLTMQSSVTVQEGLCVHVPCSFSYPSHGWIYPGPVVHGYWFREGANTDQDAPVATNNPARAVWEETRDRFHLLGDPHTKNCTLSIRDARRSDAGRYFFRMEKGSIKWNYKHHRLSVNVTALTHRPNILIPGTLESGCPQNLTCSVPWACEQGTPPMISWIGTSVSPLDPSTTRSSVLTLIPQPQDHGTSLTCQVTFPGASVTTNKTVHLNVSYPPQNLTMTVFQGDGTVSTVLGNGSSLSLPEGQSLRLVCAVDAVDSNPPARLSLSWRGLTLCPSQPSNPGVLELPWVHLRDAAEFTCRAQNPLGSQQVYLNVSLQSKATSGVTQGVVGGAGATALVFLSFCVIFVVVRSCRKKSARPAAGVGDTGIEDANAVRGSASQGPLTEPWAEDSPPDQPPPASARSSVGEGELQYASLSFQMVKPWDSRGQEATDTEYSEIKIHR
Test [5] concerns Trypanosoma cruzi. The test is described as follows: Trypanosoma cruzi phosphomannomutase and mannose-1-phosphate guanylyltransferase assay. The format is functional. As to conditions: 10 µM.
For test [6], the target named is T2, Arginase-2, mitochondrial (Homo sapiens) (UniProt P78540).
T2 sequence (whole entry): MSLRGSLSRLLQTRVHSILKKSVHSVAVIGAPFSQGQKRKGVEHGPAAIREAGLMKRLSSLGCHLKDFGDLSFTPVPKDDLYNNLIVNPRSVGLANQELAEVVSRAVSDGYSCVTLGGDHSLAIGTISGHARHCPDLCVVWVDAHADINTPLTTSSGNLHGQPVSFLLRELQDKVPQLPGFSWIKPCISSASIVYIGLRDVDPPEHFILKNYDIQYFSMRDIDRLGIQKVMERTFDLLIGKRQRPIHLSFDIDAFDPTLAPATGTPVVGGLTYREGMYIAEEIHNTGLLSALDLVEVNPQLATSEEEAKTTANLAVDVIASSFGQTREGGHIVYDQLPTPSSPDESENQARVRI
The test is described as follows: in vitro enzyme assay to detect the production of urea directly proportional to the activity of Arginase II. Also: in the data most compounds retested in dose-response had high values. The format is functional. The settings on record: 33.3 µM.

Test [7] addresses T3, Proteasome subunit beta (Trypanosoma cruzi) (UniProt O96673).
T3 sequence (whole entry): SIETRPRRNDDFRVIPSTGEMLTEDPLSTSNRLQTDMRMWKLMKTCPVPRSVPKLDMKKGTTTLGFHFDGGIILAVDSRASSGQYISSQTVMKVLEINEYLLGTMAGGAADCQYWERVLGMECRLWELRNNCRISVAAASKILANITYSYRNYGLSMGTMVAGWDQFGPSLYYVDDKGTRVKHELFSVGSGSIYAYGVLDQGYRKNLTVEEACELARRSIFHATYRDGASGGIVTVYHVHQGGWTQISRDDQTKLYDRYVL
The test is described as follows: Trypanosoma cruzi proteasome chymotrypsin-like activity (TcProtChymo) assay. Also: in the data most compounds retested in dose-response had high values. The format is functional. As to conditions: 9.37 µM.

The species entered for test [8] is Homo sapiens. The experiment in a line: To identify inhibition of the IFN signalling (Jak-Stat) pathway via expression of an eGFP reporter gene under the control of an IFN-stimulated response element (ISRE) containing MxA promoter. It counts as functional. The settings on record: 30 µM. (In general: In a reporter assay the amount or activity of a reporter protein is the signal.)

Test [9] deals with T4, Tyrosyl-tRNA synthetase, putative (Trypanosoma cruzi (strain CL Brener)) (UniProt Q4DSP6).
T4 sequence (whole entry): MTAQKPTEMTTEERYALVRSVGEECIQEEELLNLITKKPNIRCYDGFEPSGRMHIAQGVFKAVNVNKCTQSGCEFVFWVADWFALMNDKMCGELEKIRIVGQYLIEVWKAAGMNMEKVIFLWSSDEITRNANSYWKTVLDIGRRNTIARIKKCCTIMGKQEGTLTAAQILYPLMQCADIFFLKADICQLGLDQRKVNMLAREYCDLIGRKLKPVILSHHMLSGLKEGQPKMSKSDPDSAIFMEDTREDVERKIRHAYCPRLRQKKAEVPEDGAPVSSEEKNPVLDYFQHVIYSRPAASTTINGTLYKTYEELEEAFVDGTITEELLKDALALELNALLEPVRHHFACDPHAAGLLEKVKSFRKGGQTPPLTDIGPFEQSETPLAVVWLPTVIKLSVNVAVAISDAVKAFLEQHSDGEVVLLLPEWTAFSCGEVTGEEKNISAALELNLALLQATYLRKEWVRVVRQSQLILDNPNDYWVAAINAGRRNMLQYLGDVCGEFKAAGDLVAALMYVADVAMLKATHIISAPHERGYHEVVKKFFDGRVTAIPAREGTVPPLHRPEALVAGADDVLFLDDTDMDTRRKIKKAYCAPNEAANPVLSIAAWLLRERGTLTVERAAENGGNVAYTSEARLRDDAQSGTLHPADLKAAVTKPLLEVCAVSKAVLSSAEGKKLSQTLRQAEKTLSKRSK
The experiment in a line: Trypanosoma cruzi tyrosyl tRNA synthetase (TcYRS) _High Tyrosine SOP. Also: in the data most compounds retested in dose-response had high values. It counts as functional. The settings on record: 30 µM.

The target of test [10] is T4, Tyrosyl-tRNA synthetase, putative (Trypanosoma cruzi (strain CL Brener)). The test is described as follows: Trypanosoma cruzi tyrosyl tRNA synthetase (TcYRS) SOP. It counts as functional. The settings on record: 30 µM.
For test [11], the target named is Chromo domain-containing protein 1 (Saccharomyces cerevisiae (strain ATCC 204508 / S288c) (Baker's yeast)) (UniProt P32657). The test is described as follows: ScCHD-1 Enzyme Inhibition Assay. Also: in the data most compounds retested in dose-response had high values. It counts as functional. As to conditions: 30 µM.
Chromo domain-containing protein 1 (Saccharomyces cerevisiae (strain ATCC 204508 / S288c) (Baker's yeast)), sequence (P32657 whole entry, the tested form may be a part): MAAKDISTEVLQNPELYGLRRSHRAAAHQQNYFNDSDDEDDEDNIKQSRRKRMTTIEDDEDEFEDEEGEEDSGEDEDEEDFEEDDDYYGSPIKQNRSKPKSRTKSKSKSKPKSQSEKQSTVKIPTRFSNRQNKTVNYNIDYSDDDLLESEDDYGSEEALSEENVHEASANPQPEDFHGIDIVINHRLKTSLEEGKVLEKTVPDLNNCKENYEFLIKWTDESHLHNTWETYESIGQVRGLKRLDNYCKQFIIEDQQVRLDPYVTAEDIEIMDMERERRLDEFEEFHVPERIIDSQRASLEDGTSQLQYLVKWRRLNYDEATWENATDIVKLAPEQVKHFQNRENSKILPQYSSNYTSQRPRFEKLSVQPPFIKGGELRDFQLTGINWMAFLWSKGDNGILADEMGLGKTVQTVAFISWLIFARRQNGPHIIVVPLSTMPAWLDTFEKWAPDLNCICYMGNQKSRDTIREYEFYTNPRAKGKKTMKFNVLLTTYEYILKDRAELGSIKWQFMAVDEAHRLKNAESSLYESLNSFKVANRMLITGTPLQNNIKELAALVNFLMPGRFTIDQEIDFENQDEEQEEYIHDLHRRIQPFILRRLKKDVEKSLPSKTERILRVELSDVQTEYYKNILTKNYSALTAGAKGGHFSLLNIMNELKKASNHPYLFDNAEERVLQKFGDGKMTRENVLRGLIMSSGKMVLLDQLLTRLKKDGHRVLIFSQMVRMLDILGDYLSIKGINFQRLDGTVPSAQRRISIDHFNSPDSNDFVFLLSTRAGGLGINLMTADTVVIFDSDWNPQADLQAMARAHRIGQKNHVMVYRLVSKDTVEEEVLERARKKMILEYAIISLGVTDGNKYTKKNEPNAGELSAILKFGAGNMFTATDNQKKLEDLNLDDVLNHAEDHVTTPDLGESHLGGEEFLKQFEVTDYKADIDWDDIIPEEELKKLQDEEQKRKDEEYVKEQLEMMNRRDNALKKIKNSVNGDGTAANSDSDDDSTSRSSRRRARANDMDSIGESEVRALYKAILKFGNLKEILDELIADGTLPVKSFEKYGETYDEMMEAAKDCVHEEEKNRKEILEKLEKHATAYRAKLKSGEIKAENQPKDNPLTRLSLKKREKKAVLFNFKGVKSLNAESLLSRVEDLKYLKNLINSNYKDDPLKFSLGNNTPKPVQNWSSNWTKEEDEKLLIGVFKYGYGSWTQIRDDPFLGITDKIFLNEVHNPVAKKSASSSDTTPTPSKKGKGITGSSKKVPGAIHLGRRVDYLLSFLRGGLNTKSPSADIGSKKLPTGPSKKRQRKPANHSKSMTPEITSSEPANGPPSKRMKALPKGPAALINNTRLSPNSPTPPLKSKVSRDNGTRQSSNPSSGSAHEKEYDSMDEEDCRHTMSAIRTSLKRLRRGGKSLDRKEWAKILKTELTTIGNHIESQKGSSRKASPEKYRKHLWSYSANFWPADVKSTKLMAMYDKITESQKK

For some of these results: Measured potencies and affinities stand elsewhere.

Protein translocase subunit SecA (Escherichia coli (strain K12)), sequence (P10408 whole entry): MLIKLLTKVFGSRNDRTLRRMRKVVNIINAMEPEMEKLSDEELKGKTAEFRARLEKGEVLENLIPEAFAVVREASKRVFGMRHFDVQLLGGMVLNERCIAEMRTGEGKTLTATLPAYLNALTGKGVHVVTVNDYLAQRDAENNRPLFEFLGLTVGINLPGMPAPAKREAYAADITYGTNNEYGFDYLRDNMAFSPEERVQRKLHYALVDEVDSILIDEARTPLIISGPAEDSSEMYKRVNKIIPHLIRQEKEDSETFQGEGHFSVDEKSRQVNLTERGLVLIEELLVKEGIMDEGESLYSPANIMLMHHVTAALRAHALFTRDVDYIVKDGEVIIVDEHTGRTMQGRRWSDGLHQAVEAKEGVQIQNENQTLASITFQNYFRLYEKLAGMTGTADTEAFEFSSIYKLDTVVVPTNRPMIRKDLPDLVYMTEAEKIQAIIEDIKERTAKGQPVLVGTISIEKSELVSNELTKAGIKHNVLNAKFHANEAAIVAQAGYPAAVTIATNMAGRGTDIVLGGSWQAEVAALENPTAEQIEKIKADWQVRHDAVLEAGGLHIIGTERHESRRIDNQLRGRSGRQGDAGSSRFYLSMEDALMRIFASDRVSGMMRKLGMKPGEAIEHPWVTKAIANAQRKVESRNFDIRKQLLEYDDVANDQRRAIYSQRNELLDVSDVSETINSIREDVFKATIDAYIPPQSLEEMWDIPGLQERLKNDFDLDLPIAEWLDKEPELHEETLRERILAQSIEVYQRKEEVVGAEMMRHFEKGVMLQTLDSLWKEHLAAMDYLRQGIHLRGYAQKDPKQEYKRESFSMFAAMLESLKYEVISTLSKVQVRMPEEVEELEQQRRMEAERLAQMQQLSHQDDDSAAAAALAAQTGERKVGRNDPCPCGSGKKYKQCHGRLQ

For `CCOCC(O)CN1CCN(C(=O)CC(C)C)CC1` (stereo not drawn), the Percent Effect is -3.57% in [1]; 16.2% in test [2]; -2.25% in test [3]; 3.53% in test [4]; -4.62% in test [5]; 0.401% in [6]. Also, the Percent Effect in test [7] is 7.39%; in test [8], 12.1%; in test [9] it was 2.46%; in test [10], 11.1%; in test [11] it was -7.14%.

Regarding `N#Cc1ccc(C(=O)N2CCn3c(Cn4cccn4)cnc3C2)cc1`, the Percent Effect in test [1] is -4.62%; in test [2], 2.67%; in test [3], 0.576%; in [4], 1.75%; in test [5], -3.86%; in [6], -57.5%. The Percent Effect in [7] was 5.98%; in test [8] it was -6.78%; in [9], 2.08%; in test [10], 7.5%; in [11], -3.56%.

`O=C1CC(c2ccccc2F)c2c(n3ccsc3nc2=O)N1` (stereo not drawn): the Percent Effect is -2.59% in test [1]; 9.33% in test [2]; 1.41% in test [3]; 7.25% in test [4]; 2.95% in test [5]; -5.46% in test [6]. In addition, the Percent Effect in [7] is 7.76%; in [8], 2.76%; in test [9], 4.23%; in test [10] it was 12.8%; in test [11], -9.93%.

As to `CC(C)Nc1ncnc2c1CCN(C(=O)Cc1ccccn1)CC2`, the Percent Effect in [1] is -6.13%; in test [2], 1.33%; in test [3] it was -12.1%; in test [4], -2.69%; in [5], -6.48%; in test [6], -10.4%. Besides, the Percent Effect is 10.3% in test [7]; -12.6% in test [8]; -2.12% in test [9]; -2.56% in [10]; -11% in [11].

Turning to `CNS(=O)(=O)c1ccc(CNC(=O)NCC2CCOC2)cc1` (stereo not drawn), the Percent Effect in [1] was -3.53%; in [2], 15.6%; in test [3], 0.491%; in test [4], 2.49%; in test [5], 1.86%; in test [6], -0.21%. The Percent Effect was 11.7% in test [7]; -1.37% in [8]; 7.62% in test [9]; 14.1% in [10]; -9.18% in test [11].

Regarding `O=C(c1ccnnc1)N1C[C@H](Oc2cccnc2)[C@H]2OCCC[C@H]21`, the Percent Effect in [1] is -5.64%; in test [2], 0%; in [3] it was -1.06%; in test [4], -4.69%; in test [5], 0.781%; in test [6], -0.417%. In addition, the Percent Effect is 4.65% in test [7]; -14.6% in [8]; 11.9% in test [9]; 15.8% in [10]; -3.24% in test [11].

`CCc1nc(CN2CCCC(NCc3cnn(C(C)(C)C)c3)C2)no1` (stereo not drawn): the Percent Effect in test [1] was -2.85%; in test [2], 2.53%; in test [3] it was -0.494%; in [4], 3.84%; in [5], -1.6%; in [6] it was -1.52%. Also, the Percent Effect in test [7] is 6.63%; in test [8], 14.9%; in test [9], -1.48%; in test [10] it was -1.27%; in test [11], -0.901%.

With `O=C(c1cc(Cl)cc(Cl)c1)N1CCN(c2nccs2)CC1`, the Percent Effect was -2.62% in [1]; 13.7% in [2]; 5.26% in test [3]; 6.34% in test [4]; 0.588% in test [5]; 10.4% in [6]. In addition, the Percent Effect is 19.2% in [7]; 0.362% in test [8]; 4.3% in test [9]; 20% in test [10]; -10.5% in test [11].
